Measurements: PubChem BioAssay
The source made the active and inactive calls. Unless noted, the rule behind the calls is not given here.

What was measured:
[1] = system: Wnt5a (protein binding on small-molecule microarray); test: small molecules binding Wnt5a protein – biophysical, small-molecule microarray, 635/667 nm fluorescence, primary screen (AID 1142); conditions: 635 nm fluorescence, higher = more signal;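 note: fluorescence read at 667 nm with signal to noise per printed feature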
[2] = ATP-based viability of Huh7 replicon cells – cell-based, CellTiter-Glo luminescence, basal, 48 h, cytotoxicity control for HCV replication inhibitor project, primary screen (AID 1143); conditions: higher = more signal, called active from +8 up or from −8 down;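 note: Huh7 hepatoma cells carrying a hepatitis C replication reporter with no stimulus; test concentration not given here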
[3] = Pseudomonas biofilm growth suppression – PAO1 strain, BacTiter-Glo luminescence, LB-PBS, primary screen (AID 1144); conditions: P. aeruginosa PAO1 biofilm, 12 h, higher = more signal
[4] = basal CRE-LacZ reporter activity in PC12 – cell-based, unstimulated, primary screen (AID 1145); conditions: no forskolin, luminescence, 4.5 h, higher = more signal, called active from +8 up or from −8 down
[5] = forskolin-driven CRE-LacZ activity in PC12 – cell-based, CRE-LacZ reporter, forskolin-stimulated, primary screen (AID 1146); conditions: luminescence, 4.5 h, higher = more signal, called active from +8 up or from −8 down;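 note: PC12 cells with 6xCRE LacZ reporter stimulated by forskolin 10 µM; beta-galactosidase reporter signal reflecting CREB driven transcription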
[6] = molecular target: Streptavidin (Streptomyces avidinii) (UniProt P22629); test: compounds binding control protein streptavidin – biophysical, small-molecule microarray, 635/667 nm fluorescence, artefact control for SMM compound annotation, primary screen (AID 1147); conditions: higher = more signal;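 note: signal reflects streptavidin binding to arrayed compounds as a control protein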
[7] = probe aInhba binding on compound microarray – biochemical, small-molecule microarray, 635/667 nm fluorescence, primary screen (AID 1148); conditions: higher = more signal;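 note: score merges 667nm spot fluorescence with signal-to-noise for antibody binding to printed compounds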
Torsin-1A (Homo sapiens) [8] = molecular target: Torsin-1A (Homo sapiens) (UniProt O14656); test: TOR1A wild-type binding on microarray – cell lysate, small-molecule microarray, lysate, 635/667 nm, primary screen (AID 1149); conditions: COS7 hTOR1A-WT lysate, 635 nm fluorescence, higher = more signal
Torsin-1A (Homo sapiens) [9] = molecular target: Torsin-1A (Homo sapiens) (UniProt O14656); test: torsin A mutant lysate binding on microarrays – cell lysate, small-molecule microarray, COS7 lysate, 635/667 nm fluorescence, primary screen (AID 1150); conditions: COS7 hTOR1A mutant lysate, 635 nm fluorescence, higher = more signal;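 note: score pools 667 nm emission and signal to noise measuring lysate protein binding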
[10] = system: Sonic hedgehog protein (Shh); test: Sonic hedgehog microarray binding compounds – biochemical, small-molecule microarray, 635/667 nm fluorescence, primary screen (AID 1151); conditions: 635 nm fluorescence, higher = more signal;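 note: Shh protein binding to compounds spotted on small-molecule microarray slides; score combines spot fluorescence intensity with signal-to-noise across triplicate slides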
[11] = optical density shifts of acrAB sulA E. coli – strain DRC41, OD650, 48 h, E. coli filamentation inducer project, primary screen (AID 1152); conditions: higher = more signal, called active from +8 up or from −8 down;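 note: E. coli MC1000 strain DRC41 lacking acrAB efflux pump and sulA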
[12] = probe aLefty1 binding on compound microarray – biochemical, small-molecule microarray, 635/667 nm fluorescence, primary screen (AID 1153); conditions: higher = more signal;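 note: score merges spot fluorescence with signal-to-noise ratio from the scanned slide images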
[13] = plasmodial surface anion channel blockers, osmotic lysis – cell-based, P. falciparum Indochina, OD700, 1 h, primary screen (AID 1154); conditions: P. falciparum Indochina infected RBC osmotic lysis, higher = more signal, called active from +8 up or from −8 down
[14] = plasmodial surface anion channel blockers, osmotic lysis – cell-based, P. falciparum Indochina, OD700, 2 h, primary screen (AID 1155);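 note: lysis reports solute entry through the parasite surface anion channel PSAC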; conditions: P. falciparum Indochina infected erythrocytes, higher = more signal, called active from +8 up or from −8 down
[15] = changes in parasitized red cell lysis, either direction – P. falciparum Indochina, OD700, 3 h, PSAC antagonist project, primary screen (AID 1156); conditions: P. falciparum-infected erythrocytes, osmotic lysis, higher = more signal, called active from +8 up or from −8 down
[16] = plasmodial surface anion channel blockers, osmotic lysis – cell-based, P. falciparum Indochina, OD700, 18 h, primary screen (AID 1157); conditions: P. falciparum Indochina infected erythrocytes, osmotic lysis OD700, 18 h; higher = more signal, called active from +8 up or from −8 down
[17] = S6 kinase pathway phospho-S6 level changes – cell-based, A549, cytoblot, luminescence, serum-stimulated, primary screen (AID 1158); conditions: 5 h, higher = more signal;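 note: serum-stimulated A549 lung adenocarcinoma cells; signal is phosphorylated S6 detected by cytoblot immunostaining with HRP secondary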
[18] = molecular target: NADPH oxidase 2 (Homo sapiens) (UniProt P04839); test: compounds shifting NOX2 Amplex Red fluorescence – cell-based, HEK293-NOX2, PMA-stimulated, NOX inhibitor project, primary screen (AID 1159); conditions: 45 min, higher = more signal, called active from +8 up or from −8 down; note: test concentration not given here
[19] = molecular target: NADPH oxidase 4 (Homo sapiens) (UniProt Q9NPH5); test: compounds shifting NOX4 Amplex Red fluorescence – cell-based, HEK293-NOX4, tetracycline-induced, NOX inhibitor project, primary screen (AID 1160); conditions: HEK293-NOX4, Amplex Red H2O2 fluorescence, 45 min; higher = more signal, called active from +8 up or from −8 down
[20] = molecular target: NADPH oxidase 5 (Homo sapiens) (UniProt Q96PH1); test: compounds shifting NOX5 Amplex Red fluorescence – cell-based, HEK293-NOX5, NOX inhibitor project, primary screen (AID 1161); conditions: HEK293-NOX5, ionomycin, 45 min, higher = more signal
NADPH oxidase 5 (Homo sapiens), sequence (Q96PH1 whole entry, looked up): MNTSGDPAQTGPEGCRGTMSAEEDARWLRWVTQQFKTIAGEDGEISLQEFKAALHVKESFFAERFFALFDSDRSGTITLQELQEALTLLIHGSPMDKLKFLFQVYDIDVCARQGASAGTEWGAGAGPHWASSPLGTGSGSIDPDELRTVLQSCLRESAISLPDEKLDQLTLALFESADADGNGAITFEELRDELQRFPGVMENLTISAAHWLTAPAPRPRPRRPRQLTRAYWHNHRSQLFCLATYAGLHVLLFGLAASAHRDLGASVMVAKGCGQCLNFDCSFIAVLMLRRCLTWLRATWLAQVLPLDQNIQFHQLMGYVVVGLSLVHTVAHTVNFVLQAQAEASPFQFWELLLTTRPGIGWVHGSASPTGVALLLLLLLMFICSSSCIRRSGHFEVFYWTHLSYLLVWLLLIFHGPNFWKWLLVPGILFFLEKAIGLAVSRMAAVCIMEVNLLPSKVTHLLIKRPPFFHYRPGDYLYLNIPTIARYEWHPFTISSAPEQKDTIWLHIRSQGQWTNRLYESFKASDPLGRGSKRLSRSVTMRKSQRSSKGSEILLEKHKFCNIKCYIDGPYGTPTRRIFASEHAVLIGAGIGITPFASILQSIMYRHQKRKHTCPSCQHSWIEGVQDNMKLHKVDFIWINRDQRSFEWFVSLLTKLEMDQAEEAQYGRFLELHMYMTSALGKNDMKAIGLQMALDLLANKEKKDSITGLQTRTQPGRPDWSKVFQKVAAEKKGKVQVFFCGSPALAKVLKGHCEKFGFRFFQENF

Streptavidin (Streptomyces avidinii), sequence (P22629 whole entry, looked up): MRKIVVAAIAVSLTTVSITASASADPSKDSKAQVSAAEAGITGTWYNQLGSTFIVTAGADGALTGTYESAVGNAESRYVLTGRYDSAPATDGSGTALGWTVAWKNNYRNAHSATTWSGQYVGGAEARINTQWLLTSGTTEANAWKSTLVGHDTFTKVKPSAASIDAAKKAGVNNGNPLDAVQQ
NADPH oxidase 4 (Homo sapiens), sequence (Q9NPH5 whole entry, looked up): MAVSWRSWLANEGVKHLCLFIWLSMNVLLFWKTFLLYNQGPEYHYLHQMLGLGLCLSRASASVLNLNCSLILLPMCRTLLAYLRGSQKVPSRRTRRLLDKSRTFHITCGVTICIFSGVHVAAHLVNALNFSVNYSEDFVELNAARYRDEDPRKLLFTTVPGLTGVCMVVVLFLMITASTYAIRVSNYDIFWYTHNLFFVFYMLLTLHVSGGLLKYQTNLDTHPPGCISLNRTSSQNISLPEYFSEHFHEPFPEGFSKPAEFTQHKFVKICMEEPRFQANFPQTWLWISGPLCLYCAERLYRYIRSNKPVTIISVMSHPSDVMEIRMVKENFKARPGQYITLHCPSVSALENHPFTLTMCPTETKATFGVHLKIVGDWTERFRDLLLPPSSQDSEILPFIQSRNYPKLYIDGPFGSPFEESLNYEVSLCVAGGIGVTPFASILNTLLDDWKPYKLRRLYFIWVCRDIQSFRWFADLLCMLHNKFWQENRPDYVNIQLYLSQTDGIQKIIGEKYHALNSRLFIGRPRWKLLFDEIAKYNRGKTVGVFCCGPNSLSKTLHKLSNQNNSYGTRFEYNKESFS
NADPH oxidase 2 (Homo sapiens), sequence (P04839 whole entry, looked up): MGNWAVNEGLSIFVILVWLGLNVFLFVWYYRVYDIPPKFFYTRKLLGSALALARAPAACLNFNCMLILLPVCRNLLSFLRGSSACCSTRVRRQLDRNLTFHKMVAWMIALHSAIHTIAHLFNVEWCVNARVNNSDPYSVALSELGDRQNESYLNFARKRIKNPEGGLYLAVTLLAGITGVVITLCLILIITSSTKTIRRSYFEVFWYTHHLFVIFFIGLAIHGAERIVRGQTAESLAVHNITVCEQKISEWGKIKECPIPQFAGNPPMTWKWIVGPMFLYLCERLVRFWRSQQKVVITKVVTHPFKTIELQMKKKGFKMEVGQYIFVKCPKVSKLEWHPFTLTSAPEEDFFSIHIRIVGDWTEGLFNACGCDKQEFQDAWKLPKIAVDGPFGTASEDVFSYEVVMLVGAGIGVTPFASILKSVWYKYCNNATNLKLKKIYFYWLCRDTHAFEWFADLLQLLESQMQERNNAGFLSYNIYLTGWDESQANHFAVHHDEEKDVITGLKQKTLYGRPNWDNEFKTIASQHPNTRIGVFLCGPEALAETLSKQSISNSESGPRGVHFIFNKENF
Torsin-1A (Homo sapiens), sequence (O14656 whole entry, looked up): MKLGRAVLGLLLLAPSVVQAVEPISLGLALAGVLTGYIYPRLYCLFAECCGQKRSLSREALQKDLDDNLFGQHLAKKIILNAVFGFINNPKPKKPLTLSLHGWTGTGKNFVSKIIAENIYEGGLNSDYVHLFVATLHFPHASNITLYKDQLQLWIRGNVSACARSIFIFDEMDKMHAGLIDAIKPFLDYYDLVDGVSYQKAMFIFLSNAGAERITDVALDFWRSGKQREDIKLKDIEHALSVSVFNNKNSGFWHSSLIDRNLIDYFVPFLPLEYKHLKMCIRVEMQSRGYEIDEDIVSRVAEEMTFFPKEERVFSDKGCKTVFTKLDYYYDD

SMILES | composite z-score [1] | z-score [2] | z-score [3] | z-score [4] | z-score [5] | composite z-score [6] | composite z-score [7] | composite z-score (Torsin-1A (Homo sapiens) [8]) | composite z-score (Torsin-1A (Homo sapiens) [9]) | composite z-score [10] | z-score [11] | composite z-score [12] | z-score [13] | z-score [14] | z-score [15] | z-score [16] | z-score [17] | z-score [18] | z-score [19] | z-score [20]
[N-]=[N+]=NCc1ccccc1[C@@H]1OC(c2ccc(OCCCO)cc2)=N[C@]1(Cc1ccccc1)C(=O)NCc1ccccc1 | 0.609 | -2.86 (inactive) | -0.338 (inactive) | -0.585 (inactive) | 0.0071 (inactive) | 1.24 | -0.0267 | 0.823 | 1.1 | -0.471 | 0.251 (inactive) | 0.219 | 18.4 (active) | 4.26 (inactive) | 1.52 (inactive) | 0.983 (inactive) | 0.0369 | -3.27 (inactive) | 1.15 (inactive) | 0.85
CCOC(=O)C1=CC[C@@H](c2ccccc2)N(S(=O)(=O)c2ccc(C)cc2)[C@H]1C#N | 0.114 | -1.82 (inactive) | 0.184 (inactive) | -0.48 (inactive) | 3.56 (inactive) | 0.93 | 0.134 | 0.0439 | 0.189 | -0.707 | -0.355 (inactive) | -0.081 | 2.97 (inactive) | 1.91 (inactive) | -0.157 (inactive) | 0.999 (inactive) | -0.769 | 0.426 (inactive) | 0.122 (inactive) | -0.116
CCOC(=O)C[C@H]1[C@H](OC(=O)Cc2ccc3c(c2)OCO3)[C@@H](NC(=O)c2ccccc2)c2cc(OCCCO)ccc2N1C(=O)Cc1ccc(OC)cc1 | -0.0328 | -1.82 (inactive) | -1.04 (inactive) | 2.31 (inactive) | -0.789 (inactive) | 0.662 | -0.045 | 0.693 | 0.749 | -0.256 | 1.57 (inactive) | -0.31 | 9.58 (active) | 0.828 (inactive) | -0.288 (inactive) | -0.129 (inactive) | 2.91 | -0.986 (inactive) | 0.205 (inactive) | -1.1
CN1C(=O)[C@]2(CCC(=O)OC(C)(C)C)N=C(c3ccc(OCCCO)cc3)O[C@@H]2c2ccccc21 | 0.935 | -4.74 (inactive) | -0.598 (inactive) | 1.41 (inactive) | -0.572 (inactive) | -0.201 | 0.134 | 0.112 | 0.401 | 2.11 | 0.504 (inactive) | 0.448 | 33.2 (active) | 29.3 (active) | 2.63 (inactive) | 2.68 (inactive) | -0.0426 | -2.09 (inactive) | -0.534 (inactive) | -1.44
C=CCNC(=O)[C@@H]1[C@H]2C(=O)O[C@H](c3ccccc3)[C@H](c3ccccc3)N2[C@H](c2ccc(O)cc2)[C@@]12C(=O)Nc1ccc(C#CC3(O)CCCCCC3)cc12 | 0.179 | -0.794 (inactive) | -0.817 (inactive) | -1.69 (inactive) | -0.361 (inactive) | -0.932 | -0.128 | 0.16 | 0.781 | 1.11 | -0.418 (inactive) | -0.196 | 2.35 (inactive) | 0.275 (inactive) | 0.0479 (inactive) | 0.778 (inactive) | -0.339 | 0.948 (inactive) | 0.534 (inactive) | 1.19
CCc1cccc(NC(=O)O[C@H]2[C@H](OC(=O)Nc3ccc4c(c3)OCO4)[C@H](OC(=O)Nc3ccc4c(c3)OCO4)[C@@H](OC)O[C@@H]2CO)c1 | 0.322 | -4.18 (inactive) | -0.373 (inactive) | -0.3 (inactive) | -0.321 (inactive) | 0.0602 | 0.0497 | 0.138 | 0.97 | 1.91 | -0.128 (inactive) | 0.349 | 18.2 (active) | 2.63 (inactive) | 1.73 (inactive) | 1.18 (inactive) | 0.921 | -3.43 (inactive) | -1.11 (inactive) | -1.65
CCCC=C(CCC)[C@@H](NC(=O)c1ccco1)c1ccc(C(=O)OC)cc1 | 0.22 | -3.84 (inactive) | 0.737 (inactive) | 0.0143 (inactive) | 0.514 (inactive) | 1.92 | 0.218 | 0.0918 | 0.918 | -0.276 | -1.68 (inactive) | 0.48 | -0.687 (inactive) | 0.324 (inactive) | 0.893 (inactive) | 1.11 (inactive) | -0.277 | -0.0272 (inactive) | 1.46 (inactive) | 1.99
COc1cccc(C[C@H]2C[C@@H](CO[Si](C(C)C)(C(C)C)C(C)C)N3C(=O)[C@@]4(C(C)=O)O[C@@]23[C@@H]2C(=O)N(C)C(=O)[C@@H]24)c1 | 0.0121 | -2.38 (inactive) | 0.333 (inactive) | 0.222 (inactive) | -0.065 (inactive) | 0.0285 | 0.2 | 0.241 | 0.0185 | 1.3 | -0.848 (inactive) | -0.0061 | 1.31 (inactive) | 0.576 (inactive) | -0.176 (inactive) | 0.0375 (inactive) | -0.669 | -0.175 (inactive) | 0.746 (inactive) | 0.181
CC(=O)NCCCC[C@@H]1NC(=O)[C@H]2C[C@@H](C(=O)NCCCCCC[N+](C)(C)C)[C@@H](c3ccc(O)cc3)N2C1=O | -0.127 | -0.385 (inactive) | -1.42 (inactive) | -1.35 (inactive) | -0.665 (inactive) | -0.448 | 0.0857 | 1.4 | 1.75 | 2.1 | 0.371 (inactive) | 0.0262 | 1.94 (inactive) | 0.369 (inactive) | 0.469 (inactive) | 0.0802 (inactive) | -0.054 | 0.834 (inactive) | 0.288 (inactive) | -0.454
